Bioassay records as filed in PubChem.
Shown are actives, neighbours in structure and some others; about 2.5% of the full set was active somewhere.
Env fusion inh: inhibitors of HIV-1 Env-driven cell-cell fusion, primary screen, HeLa-JRFL effector, CEM21 target cells, luciferase; inhibition, % at 12.3 µM; 360,000 compounds, 1.1% hits; AID 651610, 2012;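 active = mean replicate inhibition score of at least 50 and every replicate individually at or above 50; inconclusive = only one of the two criteria met; inactive = mean below 50 and not all replicates reaching 50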;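 note: 0% = plate neutral controls and 100% = maraviroc near 300 nM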
EWS-Fli inh: EWS/Fli-driven NR0B1 reporter inhibitors, primary screen, A673 cells, NR0B1 luciferase, luminescence, MLPCN library; viability-normalised; inhibition, % at 12.6 µM; 350,000 compounds, 0.67% hits; AID 651661, 2012;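 active = mean inhibition of at least 50% after viability correction, with every replicate also passing that limit; inconclusive = mean reaches 50% but only one of two replicates passes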;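 note: firefly luciferase signal divided by Alamar Blue viability fluorescence both relative to DMSO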
F508del corr: F508del CFTR correction, initial screen, CFBE line, single point | CFBE cells, YFP halide quenching; stimulated with forskolin plus potentiator P3; % fluorescence drop versus neutral controls | activity (quench increase), % at 7.58 µM | 350,000 compounds, 0.36% hits | AID 720511, 2013;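 active = mean added fluorescence quench of at least 8% versus neutral control, with both replicates also reaching 8%; inconclusive = only one of the mean or replicate conditions met; inactive = mean below 8% and not both replicates reaching 8%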;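 note: cells transiently co-express mutant CFTR-F508del with the halide-sensitive YFP; corrector assay measuring rescue of mutant channel to the surface after 24 h compound exposure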
PAX8 inh HTS: inhibitors of PAX8-driven TPO luciferase reporter, primary screen, RMG-I cells, single concentration; SteadyGlo, 24 h; inhibition, % at 12.6 µM; 360,000 compounds, 1.2% hits; AID 652154, 2013;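 active = mean replicate inhibition at least 60% with every replicate also reaching 60%; inconclusive = only one of the two criteria is met; inactive = mean below 60% and not all replicates reaching 60%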;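 note: luciferase light reporting Pax8 driven TPO promoter activity; plate controls were median of neutral control wells for no effect and mitoxantrone controls for full effect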
GAA850 FXN act: FXN promoter activators, primary screen, cell-based, luciferase luminescence, HEK293 lucGAA850. HEK293 lucGAA850 FXN promoter luciferase reporter, 24 h; percent of 10 µM SAHA response. activation, % at 6 µM. 360,000 compounds, 0.56% hits. AID 540364, 2011;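 active = activation above the average of all compounds screened plus 3 SD, cutoff fixed separately per campaign, cut at about 7.5% in these data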;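 note: 0% = DMSO wells and 100% = 10 µM SAHA wells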
The depositor's hits bear a star; i = inactive; ? = inconclusive; · = no result shown; [ ] = remark or other dose.

SMILES	Env fusion inh	EWS-Fli inh	F508del corr	PAX8 inh HTS	GAA850 FXN act
C[C@@H]1CN([C@@H](C)CO)C(=O)Cc2cc(NC(=O)c3ccncc3)ccc2O[C@H]1CN(C)S(=O)(=O)c1ccc(Cl)cc1	·	-4	1	7	·
COc1ccc2c3c(n(C)c2c1)[C@@H](CO)N(C(=O)Cc1ccccc1)CC31CN(C)C1	·	-15	-2	-32	·
O=C(C[C@@H]1C[C@@H]2c3cc(NS(=O)(=O)c4ccc(F)cc4)ccc3O[C@@H]2[C@H](CO)O1)NCc1ccc(Oc2ccccc2)cc1	39[16.7 µM]	25	-3	56	·
C[C@@H]1CN([C@H](C)CO)C(=O)Cc2cc(NC(=O)Nc3ccc(C(F)(F)F)cc3)ccc2O[C@@H]1CN(C)C(=O)Nc1ccc(F)cc1	-40[16.7 µM]	-1	6	-13	·
O=c1cc(-c2ccccc2)oc2cc(O)ccc12	·	-72	0	·	0
CC(C)CNS(=O)(=O)c1ccc(CCC(=O)N2CCN(Cc3ccc4c(c3)OCO4)CC2)cc1	79*	·	·	·	-1
O=C(C[C@@H]1C[C@H]2c3cc(NS(=O)(=O)c4ccc(F)cc4)ccc3O[C@H]2[C@@H](CO)O1)NCc1cccc(F)c1	4[16.7 µM]	7	-2	6	·
CCC(=O)Nc1ccc(NC(=S)NC(=O)c2cc3ccccc3o2)cc1	4	3	·	-31	4
O=C(c1cnccn1)N1CC(=O)N2[C@H](CO)[C@@H](c3ccc(C#CC4CCCCC4)cc3)[C@H]2C1	·	0	-2	4	·
CCC1=NN(C(=O)Cc2ccc(OC)cc2)C(O)(C(F)(F)F)C1 (stereo not drawn)	·	-9	0	·	-1
CC(C)c1cn([C@H]2C[C@@H]3O[C@@H](CO)CC[C@@H]3O[C@@H]2CCc2ccc(C#CC3(O)CCCC3)cc2)nn1	·	-5	3	6	·
COc1ccccc1NC(=O)N1CCCCN2[C@H](C1)[C@H](c1ccc(-c3cccc(C)c3)cc1)[C@@H]2CO	·	30	-8	35	·
Cc1nc(CNS(=O)(=O)c2ccc3c(c2)CCCC3)cs1	60*	1	1	20	1
Cc1[nH]n(-c2ccccc2)c(=O)c1N=Nc1ccccc1O	26	13	2	66*	-3
Cc1ccc(S(=O)(=O)Nc2cccc(-c3ccc4nncn4n3)c2)cc1	-4	57*	1	27	-3
C[C@@H]1CN([C@@H](C)CO)C(=O)c2cc(NC(=O)Cc3ccccc3)ccc2O[C@@H](C)CCCCO[C@H]1CN(C)Cc1ccc(C(F)(F)F)cc1	64*[16.7 µM]	16	0	76*	·
O=C1c2ccc3c4c(ccc(c24)C(=O)N1c1cccc(O)c1)CC3	24	-3	0	-1	3
CCCNC(=O)Nc1ccc2c(c1)OC[C@@H](C)N(C(=O)C1CCCCC1)C[C@@H](C)[C@H](OC)CN(C)C2=O	·	4	-2	-7	·
Cc1ccc(S(=O)(=O)Nc2ccc3c(c2)CC(=O)N([C@H](C)CO)C[C@@H](C)[C@@H](CN(C)Cc2ccc(C(F)(F)F)cc2)O3)cc1	30[16.7 µM]	5	4	6	·
c1ccc(COc2ccc(OCCN3CCCCC3)cc2)cc1	·	-37	3	99*	2
CCOCC(=O)Nc1ccccc1C(=O)OCC	·	·	·	·	-1
COc1ccc(NC(=O)Nc2ccc3c(c2)C(=O)N([C@@H](C)CO)C[C@@H](C)[C@@H](CN(C)C(=O)Nc2c(C)noc2C)OCCCC[C@@H](C)O3)cc1	13[16.7 µM]	0	-1	·	·
C[C@@H]1CN([C@@H](C)CO)C(=O)c2cccc(NC(=O)c3ccncc3)c2O[C@@H]1CN(C)S(C)(=O)=O	·	5	2	-30	·
CC(C)c1ccc(-n2nnnc2SCC(=O)NC2CC2)cc1	64*	-10	-4	-3	2
C[C@@H]1CN([C@H](C)CO)C(=O)c2cc(NC(=O)Nc3ccc(C(F)(F)F)cc3)ccc2O[C@@H](C)CCCCO[C@H]1CN(C)S(=O)(=O)c1ccccc1	26[16.7 µM]	12	2	96*	·
SMILES	Env fusion inh	EWS-Fli inh	F508del corr	PAX8 inh HTS	GAA850 FXN act
COc1cccc(CN2CCCCN3[C@H](C2)[C@H](c2ccc(-c4cccnc4)cc2)[C@@H]3CO)c1	·	-1	-2	-9	·
CCCn1c(C2CCCN2c2nc(C)cs2)nc2cc(Cl)c(Cl)cc21 (stereo not drawn)	70*	16	-2	8	0
C[C@H]1CN([C@@H](C)CO)S(=O)(=O)c2ccc(C#Cc3ccccc3)cc2O[C@H]1CN(C)C(=O)Nc1ccc2c(c1)OCO2	-22[16.7 µM]	10	-1	55	·
C[C@H]1CN([C@@H](C)CO)S(=O)(=O)c2ccc(C#CC3CCCC3)cc2O[C@H]1CN(C)Cc1cncnc1	7[16.7 µM]	52*	2	-11	·
CC(C)C[C@H](NC(=O)c1nc[nH]c1C(=O)N[C@@H](CCCCNC(=O)OC(C)(C)C)C(=O)OC(C)(C)C)C(=O)OCc1ccccc1	-43	17	6	82*	-2
Cc1ccc(C(=O)OCc2ccc3c(c2)OCO3)cc1S(=O)(=O)N1CCCCC1	55*	·	·	·	0
CCOC(=O)c1ccc(NC(=O)c2ccc(CN3CCc4ccccc4C3)cc2)cc1	58*	-7	-2	3	-2
COC(=O)CCS(=O)(=O)c1nc(-c2ccccc2)cc(C(F)(F)F)n1	·	·	·	·	7
FC(F)(F)c1cnc(N2CCCN(C(=S)Nc3ccccc3)CC2)c(Cl)c1	87*	16	0	-2	7
O=C(N/N=C/c1cc(Br)ccc1O)c1ccncc1	-5	41	5	35	-7
C[C@@H]1CCCCO[C@@H](CN(C)S(=O)(=O)c2cccs2)[C@H](C)CN([C@@H](C)CO)C(=O)c2cc(NC(=O)Nc3ccc(C(F)(F)F)cc3)ccc2O1	26[16.7 µM]	-6	3	65*	·
COc1ccc(NC(=O)Nc2ccc3c(c2)C(=O)N([C@H](C)CO)C[C@H](C)[C@@H](CN(C)S(=O)(=O)c2ccc(Cl)cc2)O3)cc1	-23[16.7 µM]	-5	0	·	·
CCOc1ccc(C(=O)C2CCN(CC(=O)Nc3ccccc3N3CCOCC3)CC2)cc1	70*	·	·	·	2
CN1c2ccc(-c3ccc(F)cc3)cc2[C@H]2[C@H](CCN2C(=O)c2ccc(F)cc2)[C@@H]1CO	·	-13	-3	·	·
CN1C(=O)c2cc(NC(=O)C3CCC3)ccc2OC[C@H]2O[C@H](CC(=O)NCCc3ccncc3)CC[C@@H]21	·	-7	1	-10	·
COc1cc(OC)cc(C2=Cc3ccc(OC)cc3C(CC(C)=O)N2c2ccc(-c3cccs3)cc2)c1 (stereo not drawn)	3	11	2	53	·
